# Measured values as given in PubChem BioAssay AID1159580 (chemical genetic matrix, 2015).
# Where “and” joins values, the source holds several entries; their conditions need not be identical. Identical values can stand only once. Among all 5,500 compounds or so, about 2,000 (36%) were called active. Not shown: some 18% with an inconclusive outcome. Some of the results follow. Values without a mark were called inactive. No stated cut-off is given here; in the data, active means normalized growth mostly below about 0.91 (no sharp cut-off); inconclusive means no clear call, values can overlap the other calls; inactive means mostly above about 0.92.
# Assay: chemical genetic growth profiling, strain panel (AID 1159580);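 further: tested at 20 µM; growth read once vehicle control cultures reached saturation at 30 °C; 1 = growth at the plate median or of vehicle wells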
# Conditions: S. cerevisiae deletion strains, growth OD
smiles,measurement,setting,value
N[C@H](Cc1cc(I)c(Oc2ccc(O)c(I)c2)c(I)c1)C(=O)O,normalized growth,"locus YAL013W, strain DEP1, stronger effect = lower value",1.01
same,normalized growth,"locus YAL021C, strain ccr4, stronger effect = lower value",1.03
same,normalized growth,"locus YAL026C, strain drs2, stronger effect = lower value",0.982
same,normalized growth,"locus YAL030W, strain snc1, stronger effect = lower value",1
same,normalized growth,"locus YBL061C, strain skt5, stronger effect = lower value",0.994
same,normalized growth,"locus YBR009C, strain hhf1, stronger effect = lower value",0.893 (active)
same,normalized growth,"locus YBR021W, strain FUR4, stronger effect = lower value",0.989
same,normalized growth,"locus YBR023C, strain chs3, stronger effect = lower value",0.986
same,normalized growth,"locus YBR171W, strain sec66, stronger effect = lower value",0.996
same,normalized growth,"locus YBR229C, strain ROT2, stronger effect = lower value",1
same,normalized growth,"locus YBR231C, strain swc5, stronger effect = lower value",1
same,normalized growth,"locus YBR279W, strain paf1, stronger effect = lower value",0.991
same,normalized growth,"locus YCL011C, strain gbp2, stronger effect = lower value",1
same,normalized growth,"locus YCL016C, strain dcc1, stronger effect = lower value",0.981
same,normalized growth,"locus YCL029C, strain bik1, stronger effect = lower value",1.01
same,normalized growth,"locus YCL061C, strain MRC1, stronger effect = lower value",0.987
same,normalized growth,"locus YCL069W, strain vba3, stronger effect = lower value",1
same,normalized growth,"locus YCR088W, strain abp1, stronger effect = lower value",1
same,normalized growth,"locus YDL005C, strain med2, stronger effect = lower value",1
same,normalized growth,"locus YDL035C, strain GPR1, stronger effect = lower value",0.992
same,normalized growth,"locus YDL040C, strain nat1, stronger effect = lower value",1.01
same,normalized growth,"locus YDL074C, strain BRE1, stronger effect = lower value",0.939
same,normalized growth,"locus YDL101C, strain DUN1, stronger effect = lower value",0.998
same,normalized growth,"locus YDL134C, strain PPH21, stronger effect = lower value",1
same,normalized growth,"locus YDL185W, strain tfp1, stronger effect = lower value",0.996
same,normalized growth,"locus YDL192W, strain arf1, stronger effect = lower value",0.987
same,normalized growth,"locus YDR001C, strain nth1, stronger effect = lower value",1.01
same,normalized growth,"locus YDR069C, strain doa4, stronger effect = lower value",0.992
same,normalized growth,"locus YDR101C, strain arx1, stronger effect = lower value",0.974
same,normalized growth,"locus YDR137W, strain rgp1, stronger effect = lower value",0.985
same,normalized growth,"locus YDR150W, strain NUM1, stronger effect = lower value",1.05
same,normalized growth,"locus YDR159W, strain sac3, stronger effect = lower value",0.978
same,normalized growth,"locus YDR162C, strain NBP2, stronger effect = lower value",0.999
same,normalized growth,"locus YDR195W, strain ref2",1
same,normalized growth,"locus YDR297W, strain sur2, stronger effect = lower value",0.996
same,normalized growth,"locus YDR318W, strain mcm21, stronger effect = lower value",0.917 (active)
same,normalized growth,"locus YDR334W, strain swr1, stronger effect = lower value",0.997
same,normalized growth,"locus YDR335W, strain msn5, stronger effect = lower value",0.999
same,normalized growth,"locus YDR388W, stronger effect = lower value",0.985
same,normalized growth,"locus YDR392W, strain spt3, stronger effect = lower value",0.748
same,normalized growth,"locus YDR502C, strain sam2, stronger effect = lower value",0.977
same,normalized growth,"locus YEL003W, strain gim4, stronger effect = lower value",0.998
same,normalized growth,"locus YEL037C, strain rad23, stronger effect = lower value",1
same,normalized growth,"locus YEL061C, strain CIN8 (second series), stronger effect = lower value",1
same,normalized growth,"locus YEL061C, strain CIN8, stronger effect = lower value",1.01
same,normalized growth,"locus YER015W, strain faa2, stronger effect = lower value",1
same,normalized growth,"locus YER016W, strain bim1, stronger effect = lower value",0.995
same,normalized growth,"locus YER110C, stronger effect = lower value",1
same,normalized growth,"locus YER111C, strain swi4, stronger effect = lower value",0.993
same,normalized growth,"locus YER155C, strain BEM2 (second series), stronger effect = lower value",0.958
same,normalized growth,"locus YER155C, strain BEM2, stronger effect = lower value",0.997
same,normalized growth,"locus YER167W, strain BCK2, stronger effect = lower value",0.946
same,normalized growth,"locus YFR010W, strain ubp6, stronger effect = lower value",0.997
same,normalized growth,"locus YGL078C, strain dbp3, stronger effect = lower value",0.98
same,normalized growth,"locus YGL086W, strain mad1, stronger effect = lower value",0.946
same,normalized growth,"locus YGL167C, strain pmr1, stronger effect = lower value",1
same,normalized growth,"locus YGL173C, strain kem1, stronger effect = lower value",0.952
same,normalized growth,"locus YGL227W, strain vid30, stronger effect = lower value",0.993
same,normalized growth,"locus YGL240W, strain doc1, stronger effect = lower value",0.973
same,normalized growth,"locus YGL248W, strain PDE1, stronger effect = lower value",0.998
same,normalized growth,"locus YGL253W, strain hxk2, stronger effect = lower value",0.981
same,normalized growth,"locus YGR078C, strain PAC10, stronger effect = lower value",0.966
same,normalized growth,"locus YGR135W, strain pre9, stronger effect = lower value",0.959
same,normalized growth,"locus YGR229C, strain SMI1, stronger effect = lower value",0.981
same,normalized growth,"locus YGR252W, strain gcn5, stronger effect = lower value",0.87
same,normalized growth,"locus YHR013C, strain ard1, stronger effect = lower value",0.971
same,normalized growth,"locus YHR027C, strain rpn1, stronger effect = lower value",0.997
same,normalized growth,"locus YHR030C, strain SLT2, stronger effect = lower value",0.997 and 1.05
same,normalized growth,"locus YHR079C, strain IRE1 (second series), stronger effect = lower value",0.999
same,normalized growth,"locus YHR079C, strain IRE1, stronger effect = lower value",1.05
same,normalized growth,"locus YHR094C, strain hxt1, stronger effect = lower value",0.999
same,normalized growth,"locus YHR129C, strain ARP1, stronger effect = lower value",1
same,normalized growth,"locus YHR142W, strain chs7, stronger effect = lower value",0.964
same,normalized growth,"locus YHR200W, strain rpn10, stronger effect = lower value",0.992
same,normalized growth,"locus YIL066C, strain RNR3, stronger effect = lower value",0.951
same,normalized growth,"locus YIL073C, strain SPO22, stronger effect = lower value",0.967
same,normalized growth,"locus YIL125W, strain kgd1, stronger effect = lower value",0.99
same,normalized growth,"locus YIR030C, strain dcg1, stronger effect = lower value",0.993
same,normalized growth,"locus YJL092W, strain hpr5, stronger effect = lower value",0.998
same,normalized growth,"locus YJL095W, strain BCK1 (second series), stronger effect = lower value",0.865 (active)
same,normalized growth,"locus YJL095W, strain BCK1, stronger effect = lower value",0.964 and 1.04
same,normalized growth,"locus YJL115W, strain asf1, stronger effect = lower value",0.998
same,normalized growth,"locus YJL129C, strain trk1, stronger effect = lower value",0.97
same,normalized growth,"locus YJL134W, strain LCB3, stronger effect = lower value",1
same,normalized growth,"locus YJL154C, strain vps35, stronger effect = lower value",1
same,normalized growth,"locus YJL164C, strain tpk1, stronger effect = lower value",0.911 (active)
same,normalized growth,"locus YJL166W, strain qcr8, stronger effect = lower value",0.884 (active)
same,normalized growth,"locus YJL168C, strain set2, stronger effect = lower value",0.996
same,normalized growth,"locus YJL187C, strain SWE1 (second series), stronger effect = lower value",1.01
same,normalized growth,"locus YJL187C, strain SWE1, stronger effect = lower value",1.01
same,normalized growth,"locus YJR043C, strain POL32, stronger effect = lower value",0.996
same,normalized growth,"locus YJR066W, strain TOR1, stronger effect = lower value",0.99
